Measured values from PubChem BioAssay (NCATS).
Results filed as inconclusive are left out. Calls of active or inactive are those of the source. The call rests on the fitted dose curve; in most records, active means well fitted curve in the direction sought with a large enough effect; inconclusive means small, poorly fitted or top-dose-only effect, or another doubt; inactive means no such curve, though single readings can be large; an effect the other way counts as inactive or inconclusive.

Tests used:
[1] = Quantitative High-Throughput drug screen in 47 multiple myeloma cell lines against the NCATS MIPE library collection: MM1S_ATCC cell viability assay (AID 1918980); further: nearly all actives have a fitted effect of over 45% in size; further: potency means the concentration at half of the fitted maximal effect
Procedure, shortened: (§1)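 qHTS format: cells plated (500/well), pin-dosed with MIPE 4.0 compounds, kept 48 h at 37 °C. Readout was CellTiter-Glo luminescence, median RLU.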

[2] = Quantitative High-Throughput drug screen in 47 multiple myeloma cell lines against the NCATS MIPE library collection: MM1R_ATCC cell viability assay (AID 1918981); further: nearly all actives have a fitted effect of over 35% in size; further: potency means the concentration at half of the fitted maximal effect
Procedure, shortened: as §1

[3] = Quantitative High-Throughput drug screen in 47 multiple myeloma cell lines against the NCATS MIPE library collection: L363_DSMZ cell viability assay (AID 1918984); further: nearly all actives have a fitted effect of over 40% in size; further: potency means the concentration at half of the fitted maximal effect
Procedure, shortened: as §1

[4] = Quantitative High-Throughput drug screen in 47 multiple myeloma cell lines against the NCATS MIPE library collection: KMS34_JCRB cell viability assay (AID 1918985); further: nearly all actives have a fitted effect of over 40% in size; further: potency means the concentration at half of the fitted maximal effect
Procedure, shortened: as §1

[5] = Quantitative High-Throughput drug screen in 47 multiple myeloma cell lines against the NCATS MIPE library collection: OCIMY7_PLB cell viability assay (AID 1918987); further: nearly all actives have a fitted effect of over 65% in size; further: potency means the concentration at half of the fitted maximal effect
Procedure, shortened: as §1

[6] = Quantitative High-Throughput drug screen in 47 multiple myeloma cell lines against the NCATS MIPE library collection: OCIMY5_PLB cell viability assay (AID 1918988); further: nearly all actives have a fitted effect of over 65% in size; further: potency means the concentration at half of the fitted maximal effect
Procedure, shortened: as §1

[7] = Quantitative High-Throughput drug screen in 47 multiple myeloma cell lines against the NCATS MIPE library collection: OPM1_PLB cell viability assay (AID 1918989); further: nearly all actives have a fitted effect of over 40% in size; further: potency means the concentration at half of the fitted maximal effect
Procedure, shortened: as §1

[8] = Quantitative High-Throughput drug screen in 47 multiple myeloma cell lines against the NCATS MIPE library collection: SKMM1_PLB cell viability assay (AID 1919863); conditions: SKMM1 myeloma viability, CellTiter-Glo ATP, 48 h; viability: active compounds read low; further: nearly all actives have a fitted effect of over 35% in size; further: potency means the concentration at half of the fitted maximal effect; on viability: series mostly up to about 46 µM
Procedure, shortened: as §1

[9] = Quantitative High-Throughput drug screen in 47 multiple myeloma cell lines against the NCATS MIPE library collection: U266_ATCC cell viability assay (AID 1919864); further: nearly all actives have a fitted effect of over 35% in size; further: potency means the concentration at half of the fitted maximal effect
Procedure, shortened: as §1

[10] = Quantitative High-Throughput drug screen in 47 multiple myeloma cell lines against the NCATS MIPE library collection: XG6_PLB cell viability assay (AID 1919865); further: nearly all actives have a fitted effect of over 40% in size; further: potency means the concentration at half of the fitted maximal effect
Procedure, shortened: as §1

[11] = Quantitative High-Throughput drug screen in 47 multiple myeloma cell lines against the NCATS MIPE library collection: XG1_PLB cell viability assay (AID 1919866); further: nearly all actives have a fitted effect of over 35% in size; further: potency means the concentration at half of the fitted maximal effect
Procedure, shortened: as §1

[12] = Quantitative High-Throughput drug screen in 47 multiple myeloma cell lines against the NCATS MIPE library collection: VP6_DJ cell viability assay (AID 1919867); further: nearly all actives have a fitted effect of over 40% in size; further: potency means the concentration at half of the fitted maximal effect
Procedure, shortened: as §1

[13] = Quantitative High-Throughput drug screen in 47 multiple myeloma cell lines against the NCATS MIPE library collection: PCM6_Riken cell viability assay (AID 1919870); further: nearly all actives have a fitted effect of over 30% in size; further: potency means the concentration at half of the fitted maximal effect
Procedure, shortened: as §1

[14] = Quantitative High-Throughput drug screen in 47 multiple myeloma cell lines against the NCATS MIPE library collection: RPMI8226_ATCC cell viability assay (AID 1919871); further: nearly all actives have a fitted effect of over 30% in size; further: potency means the concentration at half of the fitted maximal effect
Procedure, shortened: as §1

[15] = Quantitative High-Throughput drug screen in 47 multiple myeloma cell lines against the NCATS MIPE library collection: KMS11_JCRBsus cell viability assay (AID 1919873); further: nearly all actives have a fitted effect of over 50% in size; further: potency means the concentration at half of the fitted maximal effect
Procedure, shortened: as §1

[16] = Quantitative High-Throughput drug screen in 47 multiple myeloma cell lines against the NCATS MIPE library collection: KMS28BM_JCRB cell viability assay (AID 1919874); further: nearly all actives have a fitted effect of over 35% in size; further: potency means the concentration at half of the fitted maximal effect
Procedure, shortened: as §1

[17] = Quantitative High-Throughput drug screen in 47 multiple myeloma cell lines against the NCATS MIPE library collection: LP1_DSMZ cell viability assay (AID 1918982); further: nearly all actives have a fitted effect of over 35% in size; further: potency means the concentration at half of the fitted maximal effect
Procedure, shortened: as §1

[18] = molecular target: Cytochrome P450 2D6 (Homo sapiens) (UniProt P10635); experiment: qHTS for inhibitors of CYP2D6 against the NCATS DSHEA and TCM libraries (AID 1919972); conditions: CYP2D6 enzymatic inhibition, luminescence qHTS; further: potency means the concentration at half of the fitted maximal effect
Cytochrome P450 2D6 (Homo sapiens), sequence (P10635 whole entry, looked up): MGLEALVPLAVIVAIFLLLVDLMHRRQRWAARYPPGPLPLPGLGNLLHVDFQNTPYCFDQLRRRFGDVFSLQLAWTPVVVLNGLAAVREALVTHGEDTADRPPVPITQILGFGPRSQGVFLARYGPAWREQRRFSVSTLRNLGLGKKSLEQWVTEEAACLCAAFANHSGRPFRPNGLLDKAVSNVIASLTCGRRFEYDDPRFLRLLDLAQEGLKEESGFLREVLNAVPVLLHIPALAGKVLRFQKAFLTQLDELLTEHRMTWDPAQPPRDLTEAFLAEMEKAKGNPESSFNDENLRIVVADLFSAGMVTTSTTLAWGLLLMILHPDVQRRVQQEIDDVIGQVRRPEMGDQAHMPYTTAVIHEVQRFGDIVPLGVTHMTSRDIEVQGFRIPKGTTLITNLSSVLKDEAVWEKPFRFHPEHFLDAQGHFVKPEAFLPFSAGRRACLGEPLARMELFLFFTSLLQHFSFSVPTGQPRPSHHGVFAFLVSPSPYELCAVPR
Procedure, shortened: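 CYP2D6 enzyme with pro-luciferin substrate in manufacturer buffer (typically 100 mM KPO4), preincubated 15 min RT with substances (most at 19.5 nM upward); NADPH regeneration system (1x) started 30–45 min RT reaction; P450-Glo luminescence read after 30 min; quinidine as intraplate control.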

[19] = molecular target: Cytochrome P450 2C19 (Homo sapiens) (UniProt P33261); experiment: qHTS for inhibitors of CYP2C19 against the NCATS DSHEA and TCM libraries (AID 1919974); conditions: CYP2C19 enzyme inhibition, luminescence qHTS;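 further: luminescence from luciferin released by CYP2C19 oxidation of a pro-luciferin substrate; potency means the concentration at half of the fitted maximal effect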
Cytochrome P450 2C19 (Homo sapiens), sequence (P33261 whole entry, looked up, canonical isoform): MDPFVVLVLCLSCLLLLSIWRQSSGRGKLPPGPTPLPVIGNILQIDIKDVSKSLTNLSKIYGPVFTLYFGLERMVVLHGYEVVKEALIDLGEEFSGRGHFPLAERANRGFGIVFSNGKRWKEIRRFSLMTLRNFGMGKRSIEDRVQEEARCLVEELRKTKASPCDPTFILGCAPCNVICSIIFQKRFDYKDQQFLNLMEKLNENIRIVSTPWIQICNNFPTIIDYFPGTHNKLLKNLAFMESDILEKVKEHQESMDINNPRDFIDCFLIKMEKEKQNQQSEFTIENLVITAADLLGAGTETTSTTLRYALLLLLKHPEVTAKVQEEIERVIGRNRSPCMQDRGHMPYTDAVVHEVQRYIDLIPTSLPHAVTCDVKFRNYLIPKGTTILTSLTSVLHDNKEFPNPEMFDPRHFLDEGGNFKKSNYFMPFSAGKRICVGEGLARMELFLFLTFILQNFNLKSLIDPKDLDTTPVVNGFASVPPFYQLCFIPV
Procedure, shortened: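 Concentration-response screening with isoform-matched pro-luciferin substrates. The CYP reaction was initiated by NADPH regenerating solution and ran 30-45 min in darkness at room temperature.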

[20] = KB-3-1 P-gp reporter qHTS against the NCATS DSHEA and TCM libraries (AID 1919975); further: 0% is about no effect
Procedure, shortened: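 CellTiter-Glo luminescence viability readout; KB-3-1 parental cells, 500/well, attached ~4 h, then compound for ~72 h, 37C, 5% CO2. Bortezomib intraplate control.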

C[C@@H]1[C@@H](CC(C[C@H]2O[C@@H]3O[C@]4(C)CC[C@@H]5[C@H](C)CC[C@@H]([C@H]2C)[C@@]35OO4)C[S+](=O)([O-])c2ccc(COC(=O)N(C)C)cc2)O[C@@H]2O[C@]3(C)CC[C@H]4[C@H](C)CC[C@@H]1[C@@]24OO3 (stereo partly drawn)
active: Potency [1] 0.526 µM | Potency [2] 0.332 µM | Potency [3] 0.0469 µM | Potency [4] 0.0743 µM | Potency [5] 0.0833 µM | Potency [6] 0.209 µM | Potency [7] 0.372 µM | Potency [8] 0.166 µM | Potency [9] 0.372 µM | Potency [10] 0.264 µM | Potency [11] 0.296 µM | Potency [12] 0.372 µM | Potency [13] 0.418 µM | Potency [14] 0.296 µM | Potency [15] 0.148 µM | Potency [16] 0.264 µM

CN(C)[C@@H]1C(=O)C(C(N)=O)=C(O)[C@@]2(O)C(=O)C3=C(O)c4c(O)cccc4[C@@](C)(O)[C@H]3C[C@@H]12
inactive: Potency [3] | Potency [9] | Potency [10] | Potency [11] | Potency [13] | Potency [15] | Potency [16]
active: Potency [14] 5.9 µM

COc1ccc(C(CN(C)C)C2(O)CCCCC2)cc1 (stereo not drawn)
inactive: Potency [2] | Potency [17] | Potency [3] | Potency [4] | Potency [7] | Potency [14] | Potency [15]

CNCC(O)c1ccc(O)cc1 (stereo not drawn)
inactive: Potency [17] | Potency [4] | Potency [5] | Potency [7] | Potency [9] | Potency [11] | Potency [14] | Potency [15] | Potency [16]
active: Potency [1] 14.8 µM | Potency [2] 4.18 µM

C[C@@H]1[C@@H](C(=O)C[C@H]2O[C@@H]3O[C@]4(C)CC[C@@H]5[C@H](C)CC[C@@H]([C@H]2C)[C@@]35OO4)O[C@@H]2O[C@]3(C)CC[C@H]4[C@H](C)CC[C@@H]1[C@@]24OO3
active: Potency [1] 16.6 µM | Potency [2] 3.72 µM | Potency [3] 0.059 µM | Potency [4] 0.235 µM | Potency [5] 0.0743 µM | Potency [6] 0.332 µM | Potency [7] 0.418 µM | Potency [8] 0.743 µM | Potency [14] 0.833 µM

COc1ccc(C(=O)c2c(C)n(CCN3CCOCC3)c3ccccc23)cc1
inactive: Potency [2] | Potency [17] | Potency [7] | Potency [9] | Potency [10] | Potency [11] | Potency [12] | Potency [13] | Potency [14] | Potency [15] | Potency [16]

CC(C)=CCOc1c2occc2cc2ccc(=O)oc12
inactive: outcome [20]
active: Potency [18] 1.78 µM | Potency [19] 12.6 µM

C#CCN(C)[C@H](C)Cc1ccccc1
active: Potency [8] 16.6 µM
inactive: Potency [1] | Potency [17] | Potency [3] | Potency [4] | Potency [7] | Potency [9] | Potency [11]

CCCC(C)(COC(N)=O)COC(=O)NC(C)C (stereo not drawn)
inactive: Potency [2] | Potency [17] | Potency [3] | Potency [5] | Potency [6] | Potency [9] | Potency [11] | Potency [12] | Potency [13] | Potency [14]

COC1(CS(=O)c2ccccc2)CCN(CCc2c[nH]c3ccc(F)cc23)CC1 (stereo not drawn)
inactive: Potency [2] | Potency [17] | Potency [4] | viability [8] 116% | Potency [9] | Potency [13]
active: Potency [10] 16.6 µM | Potency [14] 7.43 µM | Potency [16] 0.743 µM

C=C(C)[C@H]1Cc2c(ccc3c2O[C@@H]2COc4cc(OC)c(OC)cc4[C@@H]2C3=O)O1
active: Potency [1] 1.32 µM | Potency [2] 0.526 µM | Potency [17] 0.264 µM | Potency [3] 0.148 µM | Potency [5] 1.05 µM | Potency [6] 0.833 µM | Potency [7] 7.43 µM | Potency [9] 0.332 µM | Potency [10] 0.526 µM | Potency [11] 0.264 µM | Potency [12] 0.166 µM | Potency [15] 0.332 µM

COC[C@@H](NC(C)=O)C(=O)NCc1ccccc1
inactive: Potency [2] | Potency [17] | Potency [3] | Potency [4] | Potency [6] | Potency [7] | viability [8] 103% | Potency [10] | Potency [11] | Potency [12] | Potency [13] | Potency [14] | Potency [15] | Potency [16]

O=C1CC[C@@]2(O)[C@H]3Cc4ccc(O)c5c4[C@@]2(CCN3CC2CC2)[C@H]1O5
inactive: Potency [1] | Potency [17] | Potency [4] | viability [8] 110% | Potency [9] | Potency [10] | Potency [11] | Potency [13] | Potency [15] | Potency [16]
active: Potency [7] 7.43 µM

O=P1(NCCCl)OCCCN1CCCl (stereo not drawn)
active: Potency [5] 8.33 µM | Potency [6] 18.7 µM | Potency [7] 16.6 µM | Potency [10] 16.6 µM | Potency [12] 6.62 µM
inactive: Potency [13]

Cc1cccc(C)c1NC(=O)CN1CCCC1=O
active: Potency [1] 0.235 µM
inactive: Potency [2] | Potency [17] | Potency [3] | Potency [4] | Potency [5] | Potency [6] | viability [8] 118% | Potency [10] | Potency [13] | Potency [14] | Potency [15] | Potency [16]

COC[C@H]1OC(=O)c2coc3c2[C@@]1(C)C1=C(C3=O)C2CCC(=O)[C@@]2(C)C[C@H]1OC(C)=O (stereo partly drawn)
active: Potency [1] 14.8 µM | Potency [2] 1.18 µM | Potency [3] 11.8 µM | Potency [4] 7.43 µM | Potency [5] 0.743 µM | Potency [6] 14.8 µM | Potency [7] 0.833 µM | Potency [8] 2.96 µM | Potency [9] 20.9 µM | Potency [10] 4.18 µM | Potency [11] 1.48 µM | Potency [12] 3.72 µM | Potency [13] 3.32 µM | Potency [14] 5.9 µM | Potency [15] 13.2 µM

Cn1c(CCCC(=O)O)nc2cc(N(CCCl)CCCl)ccc21
inactive: Potency [3] | Potency [7] | Potency [12] | Potency [15] | Potency [16]
active: Potency [1] 23.5 µM | Potency [2] 18.7 µM | Potency [5] 6.62 µM | Potency [6] 8.33 µM | Potency [10] 14.8 µM | Potency [11] 14.8 µM

Cc1cc(SCc2sc(-c3ccc(C(F)(F)F)c(F)c3)nc2C)ccc1OCC(=O)O
active: Potency [1] 9.35 µM | Potency [17] 16.6 µM | Potency [5] 20.9 µM | Potency [6] 13.2 µM | Potency [7] 20.9 µM | Potency [9] 18.7 µM | Potency [13] 20.9 µM | Potency [14] 18.7 µM

CC1=C2C[C@@H]3[C@@H](CC=C4C[C@@H](O)CC[C@@]43C)[C@@H]2CC[C@]12O[C@H]1C[C@H](C)CN[C@H]1[C@H]2C
active: Potency [2] 14.8 µM | Potency [6] 11.8 µM | Potency [7] 0.0469 µM | Potency [9] 20.9 µM | Potency [14] 6.62 µM
inactive: Potency [17] | Potency [4] | Potency [10] | Potency [11] | Potency [13] | Potency [16]
